Laboratory results reported in PubChem BioAssay (NCI).
Compounds without any hit were thinned out: in the full panel of roughly 83,000, 20% have a hit.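 Values shown are percent growth following 48 h exposure of cells in 96-well plates to a single concentration of compound; below 10 was considered active.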 A number with no mark means an inactive call. Active and inactive are the calls of the source.

What follows are molecules tested on UO-31 renal (assay: NCI-60 one-dose screen, 48 h (100 = growth as untreated, 0 = no growth, -100 = all killed)). Conditions: 10 µM unless noted.
Procedure: Growth inhibition of the UO-31 human tumor cell line is measured as a screen for anti-cancer activity. Cells are grown in 96 well plates and exposed to the test compound for 48 hours. Compounds are tested at a single concentration, which is 10^-5 M for most compounds. The reported endpoint is percent growth (GI% or GIPRCNT), where numbers from 0 - 100% represent growth inhibition, and numbers from -100% - 0 represent cell death. For example, a value of 40 represents 60% growth inhibition. A value of 0 means no net growth occurred over the course of the experiment. A value of -40 indicates 40% of cells at the beginning of the experiment died by the end of the experiment. A value of -100 means all cells are dead at the end of the experiment.
NCI-60 Human Tumor Cell Lines Screen was performed using the standard one-dose NCI protocol, which is described in more detail at https://dtp.cancer.gov/discovery_development/nci-60/default.htm.
Compounds with GIPRCNT values below 10 were considered active. Activity score was based on GIPRCNT using the following formula: […]
Score is 0 for GIPRCNT values of 100 or above, 50 for GIPRCNT values of 0, and 100 for GIPRCNT values of -100.

SMILES	growth
Cc1ccc(NS(=O)(=O)c2ccc(-c3cnc(C4CC4)o3)cc2)cc1	55.3%
NS(=O)(=O)c1cc(Br)c2c(c1)S(=O)(=O)NCN2	96.7%
Cc1nc2nc(C(F)(F)F)[nH]c2nc1C	101%
C=CC(=O)N1CC2(CCC(n3nc(-c4ccc(Oc5ccccc5)cc4)c4c(N)ncnc43)CC2)C1	-63.7% (active)
CON=C1C[C@]2(C[C@@H]3C[C@@H](C/C=C(\C)C[C@@H](C)/C=C/C=C4\CO[C@@H]5[C@H](O)C(C)=C[C@@H](C(=O)O3)[C@]45O)O2)O[C@H](/C(C)=C/C(C)C)[C@H]1C	24%
Cc1ccc(-c2c3c(N)c4c(nc3nc3c2c(C)nn3-c2ccccc2)CCCC4)cc1	88%
COc1cc(/C=C/c2cc(/C=C/c3ccc(O)c(OC)c3)n(-c3ccccc3)n2)ccc1O	-44.6% (active)
c1ccc2cc(Cn3c(-c4ccc5ccccc5c4)[n+](Cc4ccc5ccccc5c4)c4ccccc43)ccc2c1	-77.1% (active)
Nc1cc2[nH]c(=O)c3ccccc3c2cc1Br	41.2%
Cc1ccc(N=c2nc3sc4c(C)ccc(C)c4n3c(N)c2C#N)cc1	89.6%
COc1ccc2c(c1)c(=O)oc1c(C)c(OCC(C)=O)ccc12	98.3%
COc1ccc(/C=C(\C#N)c2cc3ccccc3n2C)cc1	48.5%
COc1cc2nc(SCc3cc(OC)c(OC)c(OC)c3)n(-c3ccccc3OC)c(=O)c2cc1OC	36.3%
Cc1nc2cc(Nc3nc(Cl)nc(Nc4ccc(F)cc4)n3)ccc2n1Cc1ccccc1	80.7%
O=c1oc2ccccc2cc1-c1csc(N=Nc2c(O)[nH]c3ccc(Br)cc23)n1	86.3%
CC(C)(C)[Si](C)(C)OC1[C@@H](COC(=O)NC(=O)CCl)O[C@@H](n2cnc3c(N)ncnc32)[C@H]1O[Si](C)(C)C(C)(C)C (stereo not given in full)	20%
COc1cccc(C2CC(=O)Nc3cc4c(cc32)OCO4)c1OC (stereo not given)	72.4%
O=C(N/N=C(\CS(=O)(=O)c1ccccc1)c1cc2cc(Br)ccc2oc1=O)c1ccccc1	94.4%
COc1ccc(/C=C2\Oc3cc(C)c(Cl)cc3C2=O)cc1OC	89.5%
CC(=O)Nc1ccc(Sc2ccc([N+](=O)[O-])o2)cc1	24.2%

SMILES	growth
NC1=NC(c2ccccc2OS(=O)(=O)c2ccc(Br)cc2)n2c(nc3ccccc32)N1 (stereo not given)	73.5%
FC(F)(F)c1cc(CNc2nc(Cl)ncc2Br)cc(C(F)(F)F)c1	67.1%
Nc1ccccc1-c1n[nH]c(=O)[nH]c1=O	86.8%
COc1cc(-c2ccc3cc(OC)c(OC)c(OC)c3c2)cc(OC)c1OC	35.5%
CC(=O)Nc1ccccc1-c1n[nH]c(=O)[nH]c1=O	79.1%
CCN(CC)c1ccc2c(c1)OS(=O)(=O)N=C2	82.6%
Brc1ccc(SCN(CSc2ccc(Br)cc2)Cc2ccccc2)cc1	39%
COC(=O)c1c2c(c(C)[n+]([O-])c1C)C(=O)C=C(NCc1cccc(Cl)c1)C2=O	-18.5% (active)
COc1ccc(-n2ncc3c2ccc2cc(S(=O)(=O)c4ccccc4)c(=O)n(C)c23)cc1	94.4%
CCCCCn1c(=N)n(CC(O)COc2cccc(C)c2)c2ccccc21 (stereo not given)	0.645% (active)
CCOc1ccc(-c2cnnn2-c2nonc2-n2cccc2)cc1	29.8%
CCCCCCCCCCCC(=O)[O][Sn]([CH2]CCC)([CH2]CCC)[CH2]CCC	-97.9% (active)
Cc1nn2c(-c3nc4ccc(Cl)cc4[nH]3)c(-c3ccc(F)cc3)nc2s1	86.9%
COc1ccc2nc(-n3nc(C)cc3C)c(-n3nc(C)cc3C)nc2c1	86.5%
c1ccc(-c2n(Cc3ccc4ccccc4n3)c3ccccc3[n+]2Cc2ccc3ccccc3n2)cc1	27.8%
CCCCNNC(=O)c1ccc(Br)cc1	25.1%
Oc1ccc2ccccc2c1C1NN=C(c2ccccc2)S1 (stereo not given)	-11.5% (active)
COC(=O)c1c2c(c(C)[n+]([O-])c1C)C(=O)C=C(NCc1cccc(OC)c1)C2=O	-62.5% (active)
Cc1ccc(S(=O)(=O)N2CCc3ccc(O)c4c3C2Cc2ccc3c(c2-4)OCO3)cc1 (stereo not given)	30.4%
Cn1c2ccccc2c2nn(C(=O)c3ccccc3)c(=O)nc21	73.4%
